# ± gives the standard deviation of the averaged measurements. Targets with the largest changes are over-represented here; the source holds about 6,500 in all.
# Compound: Nc1ncnc2c1ncn2[C@@H]1O[C@H](COP(=O)(O)OP(=O)(O)OP(=O)(O)O)[C@@H](O)[C@H]1O [adenosine triphosphate]
# Assay: NP40-soluble protein abundance relative to vehicle (solubility fold change) (ratio); higher = more soluble protein in presence of ATP
# Conditions: concentration: 1mM
# How it was run: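 Data come from three independent experiments in which Dounce-homogenised Jurkat crude lysate was treated at eight concentrations from 0.1 to 10 mM. Treatment ran 10 min at room temperature and then 3 min at 37 °C, after which 0.8% NP40 and benzonase were added for 60 min at 4 °C before ultracentrifugation. The supernatant underwent TMT labelling and LC-MS/MS, and vsn-normalised intensities were expressed as fold change against the detergent-processed vehicle in each replicate.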
# Sequence of UniProt O95232 (O95232 whole entry, one chain of several): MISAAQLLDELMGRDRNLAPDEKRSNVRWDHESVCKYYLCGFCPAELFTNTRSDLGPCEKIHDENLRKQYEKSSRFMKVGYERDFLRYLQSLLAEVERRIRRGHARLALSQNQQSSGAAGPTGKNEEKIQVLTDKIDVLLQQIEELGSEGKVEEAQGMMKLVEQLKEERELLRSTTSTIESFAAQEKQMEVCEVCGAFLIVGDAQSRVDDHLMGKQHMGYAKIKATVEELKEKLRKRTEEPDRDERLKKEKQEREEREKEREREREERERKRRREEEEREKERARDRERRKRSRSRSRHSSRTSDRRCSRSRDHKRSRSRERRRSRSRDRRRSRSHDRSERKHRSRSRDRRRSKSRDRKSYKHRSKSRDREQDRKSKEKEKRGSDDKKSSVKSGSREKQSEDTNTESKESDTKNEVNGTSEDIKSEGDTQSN
# Sequence of UniProt Q9GZN1 (Q9GZN1 whole entry, one chain of several): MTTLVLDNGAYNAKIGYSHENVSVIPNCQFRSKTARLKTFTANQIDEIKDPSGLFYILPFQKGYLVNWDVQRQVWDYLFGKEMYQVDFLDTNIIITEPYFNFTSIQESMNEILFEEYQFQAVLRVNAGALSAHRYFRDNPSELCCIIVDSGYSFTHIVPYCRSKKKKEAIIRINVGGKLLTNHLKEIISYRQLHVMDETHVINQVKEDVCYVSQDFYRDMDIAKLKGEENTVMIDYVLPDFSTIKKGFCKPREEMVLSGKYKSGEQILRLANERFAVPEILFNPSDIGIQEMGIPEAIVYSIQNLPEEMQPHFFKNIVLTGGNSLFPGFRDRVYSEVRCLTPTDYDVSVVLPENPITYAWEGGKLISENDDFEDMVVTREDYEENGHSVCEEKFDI
# Sequence of UniProt P04406 (P04406 whole entry, looked up, one chain of several): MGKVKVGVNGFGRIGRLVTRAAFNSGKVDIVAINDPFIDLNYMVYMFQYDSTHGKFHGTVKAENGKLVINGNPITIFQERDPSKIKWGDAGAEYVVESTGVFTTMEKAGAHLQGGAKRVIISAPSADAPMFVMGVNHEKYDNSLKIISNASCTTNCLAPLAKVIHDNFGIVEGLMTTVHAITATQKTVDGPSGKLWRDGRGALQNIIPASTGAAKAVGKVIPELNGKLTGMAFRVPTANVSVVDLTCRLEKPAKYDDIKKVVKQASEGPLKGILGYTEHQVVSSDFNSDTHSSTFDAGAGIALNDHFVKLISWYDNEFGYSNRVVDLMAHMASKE
# Sequence of UniProt Q9Y483 (Q9Y483 whole entry, one chain of several): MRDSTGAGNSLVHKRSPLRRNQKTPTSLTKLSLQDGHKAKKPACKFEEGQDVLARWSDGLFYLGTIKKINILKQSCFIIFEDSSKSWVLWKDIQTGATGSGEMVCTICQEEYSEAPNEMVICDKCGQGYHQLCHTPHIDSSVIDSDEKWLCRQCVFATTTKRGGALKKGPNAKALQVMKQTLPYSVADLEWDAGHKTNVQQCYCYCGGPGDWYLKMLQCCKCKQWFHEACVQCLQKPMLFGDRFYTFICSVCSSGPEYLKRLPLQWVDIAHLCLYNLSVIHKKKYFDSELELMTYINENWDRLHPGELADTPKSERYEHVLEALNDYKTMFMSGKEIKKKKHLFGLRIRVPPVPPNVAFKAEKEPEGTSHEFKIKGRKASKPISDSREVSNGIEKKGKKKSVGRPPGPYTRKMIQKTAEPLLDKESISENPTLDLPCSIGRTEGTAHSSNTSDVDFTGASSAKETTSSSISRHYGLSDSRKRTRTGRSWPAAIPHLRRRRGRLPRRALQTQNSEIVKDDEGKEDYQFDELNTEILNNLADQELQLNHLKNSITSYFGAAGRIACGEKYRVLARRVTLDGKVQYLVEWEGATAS
# Sequence of UniProt Q9BZF1 (Q9BZF1 whole entry, one chain of several): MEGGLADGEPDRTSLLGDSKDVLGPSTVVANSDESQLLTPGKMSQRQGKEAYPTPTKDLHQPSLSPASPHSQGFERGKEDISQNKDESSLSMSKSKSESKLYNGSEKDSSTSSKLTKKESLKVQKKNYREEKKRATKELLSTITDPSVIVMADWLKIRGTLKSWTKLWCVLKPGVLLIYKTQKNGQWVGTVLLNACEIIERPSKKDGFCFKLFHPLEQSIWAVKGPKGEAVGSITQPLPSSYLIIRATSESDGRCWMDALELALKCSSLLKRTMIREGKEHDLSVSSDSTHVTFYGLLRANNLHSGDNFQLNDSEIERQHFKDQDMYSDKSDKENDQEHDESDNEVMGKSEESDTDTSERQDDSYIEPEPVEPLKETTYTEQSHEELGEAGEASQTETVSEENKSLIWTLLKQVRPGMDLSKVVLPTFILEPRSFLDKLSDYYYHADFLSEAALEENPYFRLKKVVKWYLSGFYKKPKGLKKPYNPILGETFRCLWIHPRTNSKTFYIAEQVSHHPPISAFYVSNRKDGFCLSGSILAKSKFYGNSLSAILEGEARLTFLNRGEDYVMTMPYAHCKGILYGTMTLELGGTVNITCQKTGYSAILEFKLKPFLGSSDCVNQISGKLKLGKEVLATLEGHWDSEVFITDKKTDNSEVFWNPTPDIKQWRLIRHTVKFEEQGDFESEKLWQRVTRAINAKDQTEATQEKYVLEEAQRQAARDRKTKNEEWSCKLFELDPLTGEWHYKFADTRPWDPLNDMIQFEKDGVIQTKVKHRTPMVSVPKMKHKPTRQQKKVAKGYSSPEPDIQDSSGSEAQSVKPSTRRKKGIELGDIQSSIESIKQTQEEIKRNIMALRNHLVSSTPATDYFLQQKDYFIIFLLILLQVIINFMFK
# Sequence of UniProt Q92993 (Q92993 whole entry, looked up, one chain of several): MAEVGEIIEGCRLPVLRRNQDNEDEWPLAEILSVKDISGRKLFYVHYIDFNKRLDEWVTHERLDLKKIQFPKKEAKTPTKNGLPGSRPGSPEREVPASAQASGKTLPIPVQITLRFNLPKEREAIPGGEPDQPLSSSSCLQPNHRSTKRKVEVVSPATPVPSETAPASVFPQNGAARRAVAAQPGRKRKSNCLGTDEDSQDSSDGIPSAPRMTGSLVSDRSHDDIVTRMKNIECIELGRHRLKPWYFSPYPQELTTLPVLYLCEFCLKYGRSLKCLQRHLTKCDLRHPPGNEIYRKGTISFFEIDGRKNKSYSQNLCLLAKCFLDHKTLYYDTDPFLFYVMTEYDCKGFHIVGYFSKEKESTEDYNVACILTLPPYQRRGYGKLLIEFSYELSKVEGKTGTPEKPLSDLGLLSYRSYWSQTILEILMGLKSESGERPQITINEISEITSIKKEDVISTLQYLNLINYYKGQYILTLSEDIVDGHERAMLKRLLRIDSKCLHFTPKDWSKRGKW
# Sequence of UniProt P43243 (P43243 whole entry, one chain of several): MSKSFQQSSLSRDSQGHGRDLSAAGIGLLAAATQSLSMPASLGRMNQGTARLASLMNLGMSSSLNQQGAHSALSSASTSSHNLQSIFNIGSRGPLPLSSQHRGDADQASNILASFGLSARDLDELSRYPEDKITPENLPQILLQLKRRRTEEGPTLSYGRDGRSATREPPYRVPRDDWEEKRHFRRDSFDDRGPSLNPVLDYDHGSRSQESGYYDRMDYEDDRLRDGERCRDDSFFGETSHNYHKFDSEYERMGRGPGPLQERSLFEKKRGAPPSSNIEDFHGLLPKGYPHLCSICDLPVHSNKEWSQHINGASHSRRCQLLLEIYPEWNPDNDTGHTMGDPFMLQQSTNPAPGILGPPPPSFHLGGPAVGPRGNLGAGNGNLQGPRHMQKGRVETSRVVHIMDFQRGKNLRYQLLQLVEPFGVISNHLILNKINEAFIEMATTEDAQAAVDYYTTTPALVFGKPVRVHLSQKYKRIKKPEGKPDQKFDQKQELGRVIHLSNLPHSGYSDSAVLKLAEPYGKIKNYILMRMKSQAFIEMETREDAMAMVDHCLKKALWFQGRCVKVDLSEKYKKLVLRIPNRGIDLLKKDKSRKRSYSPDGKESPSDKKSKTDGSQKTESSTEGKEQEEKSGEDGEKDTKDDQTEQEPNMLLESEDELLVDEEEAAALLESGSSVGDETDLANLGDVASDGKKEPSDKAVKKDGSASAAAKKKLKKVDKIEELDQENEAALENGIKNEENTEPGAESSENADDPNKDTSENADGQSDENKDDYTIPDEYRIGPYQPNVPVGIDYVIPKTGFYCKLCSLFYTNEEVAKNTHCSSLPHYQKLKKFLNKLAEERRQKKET
# Sequence of UniProt O75131 (O75131 whole entry): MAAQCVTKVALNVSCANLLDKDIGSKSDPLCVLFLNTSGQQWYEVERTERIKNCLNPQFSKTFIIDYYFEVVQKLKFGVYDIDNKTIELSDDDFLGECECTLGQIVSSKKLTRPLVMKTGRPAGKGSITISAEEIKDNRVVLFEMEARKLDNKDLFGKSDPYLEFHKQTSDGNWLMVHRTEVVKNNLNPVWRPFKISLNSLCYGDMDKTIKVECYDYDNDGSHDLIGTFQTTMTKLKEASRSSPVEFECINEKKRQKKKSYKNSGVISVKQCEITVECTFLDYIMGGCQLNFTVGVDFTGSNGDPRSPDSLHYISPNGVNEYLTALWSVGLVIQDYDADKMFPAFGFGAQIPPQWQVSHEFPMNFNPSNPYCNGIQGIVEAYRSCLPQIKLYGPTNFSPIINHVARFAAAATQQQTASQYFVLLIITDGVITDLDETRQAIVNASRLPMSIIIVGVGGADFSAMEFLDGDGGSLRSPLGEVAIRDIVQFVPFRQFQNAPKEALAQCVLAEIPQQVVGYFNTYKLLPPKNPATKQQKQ
# Sequence of UniProt O15504 (O15504 whole entry, one chain of several): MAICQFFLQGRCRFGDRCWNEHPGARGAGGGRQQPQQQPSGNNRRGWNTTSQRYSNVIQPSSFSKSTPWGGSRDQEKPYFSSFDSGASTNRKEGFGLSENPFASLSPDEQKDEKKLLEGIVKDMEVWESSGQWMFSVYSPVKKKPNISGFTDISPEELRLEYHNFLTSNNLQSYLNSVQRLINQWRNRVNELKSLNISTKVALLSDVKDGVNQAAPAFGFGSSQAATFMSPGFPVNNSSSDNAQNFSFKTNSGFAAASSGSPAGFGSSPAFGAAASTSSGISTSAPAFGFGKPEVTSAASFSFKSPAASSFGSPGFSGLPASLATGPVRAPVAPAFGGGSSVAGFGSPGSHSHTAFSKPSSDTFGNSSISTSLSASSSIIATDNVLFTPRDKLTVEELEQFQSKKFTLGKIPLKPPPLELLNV
row,Target,NP40-soluble protein abundance
1,E7EUT5|P04406 (UniProt P04406),1.01 ± 0.012
2,A0A087WYN9|Q7Z478 (UniProt Q7Z478),2.24 ± 0.062
3,F8W060|Q9BZF1 (UniProt Q9BZF1),0.936 ± 0.018
4,B4DT96|C9JYA1|O15504|O15504-2 (UniProt O15504),0.985 ± 0.095
5,B7ZC38|Q9NR46 (UniProt Q9NR46),0.993 ± 0.015
6,C9J0K6|P30626|P30626-2|P30626-3 (UniProt P30626),0.887 ± 0.066
7,A0A0X1KG71 (UniProt Q8WX92),0.9808 ± 0.0083
8,A0A0C4DGQ5|P04632 (UniProt P04632),0.9315 ± 0.0081
9,UniProt O00560|O00560-2,0.95 ± 0.073
10,HMGN4 (UniProt O00479),0.97 ± 0.35
11,A0A0A0MT22|M9MML4|P08575|P08575-2|X6R433 (UniProt P08575),0.946 ± 0.026
12,F8W057|Q9GZN1|Q9GZN1-2 (UniProt Q9GZN1),1.07 ± 0.034
13,A0A0B4J1Z1|C9JAB2|Q16629|Q16629-2|Q16629-3|Q16629-4 (UniProt Q16629),1.7 ± 0.28
14,B4DZG1|Q9Y483-3|Q9Y483 (UniProt Q9Y483),1.19 ± 0.023
15,E7EQI7|Q12768 (UniProt Q12768),1.06 ± 0.1
16,A8MXP9|P43243|P43243-2 (UniProt P43243),1.02 ± 0.042
17,J9JID7|Q03252 (UniProt Q03252),1 ± 0.066
18,E7EX59|E9PDR0|P05166|P05166-2|E7EUY3 (UniProt P05166),0.992 ± 0.049

row,Target,NP40-soluble protein abundance
1,G8JLQ3|P78537|P78537-2 (UniProt P78537),0.965 ± 0.12
2,A0A0B4J2C3|P13693|Q5W0H4 (UniProt P13693),0.95 ± 0.025
3,C9JKQ2|O43676 (UniProt O43676),0.921 ± 0.053
4,DNAJC13 (UniProt O75165),1.15 ± 0.024
5,E9PJI1|Q92993-3|Q92993-4|Q92993|Q92993-2 (UniProt Q92993),1.06 ± 0.12
6,A0A0G2JPT5|O75943|O75943-2 (UniProt O75943),1.49 ± 0.28
7,UniProt A7KAX9|A7KAX9-2,0.937 ± 0.054
8,A0A0A0MTC1|A0A0A0MTR7 (UniProt Q63HN8),1.15 ± 0.14
9,A0A0D9SEU5|Q6VN20|Q6VN20-3|R4GMX8 (UniProt Q6VN20),0.968 ± 0.017
10,A0A0A0MRR7|P09234 (UniProt P09234),1.34 ± 0.087
11,B7ZBK4|Q92664 (UniProt Q92664),1.02 ± 0.021
12,E9PEB9|Q03001|Q03001-3 (UniProt Q03001),0.92 ± 0.1
13,E9PRY8|P29692|P29692-2|P29692-3|P29692-4 (UniProt P29692),0.959 ± 0.054
14,CPNE3 (UniProt O75131),0.969 ± 0.067
15,XYLB (UniProt O75191),1 ± 0.053
16,UniProt O14662-2|O14662-4|O14662-5,0.98 ± 0.066
17,J3KPP4|O95232 (UniProt O95232),2.04 ± 0.11
18,UniProt O15169|O15169-2,1.05 ± 0.17

# Same assay, conditions: concentration: 2mM
row,Target,NP40-soluble protein abundance
1,E7EUT5|P04406 (UniProt P04406),0.959 ± 0.074
2,A0A087WYN9|Q7Z478 (UniProt Q7Z478),2.31 ± 0.051
3,F8W060|Q9BZF1 (UniProt Q9BZF1),0.933 ± 0.035
4,B4DT96|C9JYA1|O15504|O15504-2 (UniProt O15504),1.21 ± 0.19
5,B7ZC38|Q9NR46 (UniProt Q9NR46),0.977 ± 0.029
6,C9J0K6|P30626|P30626-2|P30626-3 (UniProt P30626),0.921 ± 0.078
7,A0A0X1KG71 (UniProt Q8WX92),0.989 ± 0.012
8,A0A0C4DGQ5|P04632 (UniProt P04632),0.964 ± 0.077
9,UniProt O00560|O00560-2,0.946 ± 0.041
10,HMGN4 (UniProt O00479),1.27 ± 0.44
11,A0A0A0MT22|M9MML4|P08575|P08575-2|X6R433 (UniProt P08575),0.9679 ± 0.0084
12,F8W057|Q9GZN1|Q9GZN1-2 (UniProt Q9GZN1),1.11 ± 0.034
13,A0A0B4J1Z1|C9JAB2|Q16629|Q16629-2|Q16629-3|Q16629-4 (UniProt Q16629),1.77 ± 0.28
14,B4DZG1|Q9Y483-3|Q9Y483 (UniProt Q9Y483),1.25 ± 0.027
15,E7EQI7|Q12768 (UniProt Q12768),1.06 ± 0.075
16,A8MXP9|P43243|P43243-2 (UniProt P43243),1.03 ± 0.038
17,J9JID7|Q03252 (UniProt Q03252),0.943 ± 0.063
18,E7EX59|E9PDR0|P05166|P05166-2|E7EUY3 (UniProt P05166),0.971 ± 0.02

row,Target,NP40-soluble protein abundance
1,G8JLQ3|P78537|P78537-2 (UniProt P78537),0.88 ± 0.076
2,A0A0B4J2C3|P13693|Q5W0H4 (UniProt P13693),0.942 ± 0.021
3,C9JKQ2|O43676 (UniProt O43676),0.903 ± 0.08
4,DNAJC13 (UniProt O75165),1.29 ± 0.095
5,E9PJI1|Q92993-3|Q92993-4|Q92993|Q92993-2 (UniProt Q92993),0.959 ± 0.11
6,A0A0G2JPT5|O75943|O75943-2 (UniProt O75943),1.59 ± 0.3
7,UniProt A7KAX9|A7KAX9-2,0.91 ± 0.046
8,A0A0A0MTC1|A0A0A0MTR7 (UniProt Q63HN8),1.11 ± 0.096
9,A0A0D9SEU5|Q6VN20|Q6VN20-3|R4GMX8 (UniProt Q6VN20),0.944 ± 0.05
10,A0A0A0MRR7|P09234 (UniProt P09234),1.39 ± 0.078
11,B7ZBK4|Q92664 (UniProt Q92664),1.03 ± 0.035
12,E9PEB9|Q03001|Q03001-3 (UniProt Q03001),0.924 ± 0.041
13,E9PRY8|P29692|P29692-2|P29692-3|P29692-4 (UniProt P29692),0.931 ± 0.034
14,CPNE3 (UniProt O75131),0.983 ± 0.052
15,XYLB (UniProt O75191),0.986 ± 0.062
16,UniProt O14662-2|O14662-4|O14662-5,0.94 ± 0.042
17,J3KPP4|O95232 (UniProt O95232),2.06 ± 0.14
18,UniProt O15169|O15169-2,0.887 ± 0.14

# From the supplement of paper PMC6411743
